About 8,800 targets were measured; listed, in parts, are those with a hit and a random draw of the rest. About 0.5% of all pairs of compound and target were hits. A number with no mark means an inactive call.
Experiments:
Assay in all cases: log2 fold change, soluble protein after heating vs DMSO (PISA); higher = thermal stabilisation; K562 lysate, 10 uM; active = over 0.2 and 3.5 SD of the protein, either way, in both replicates (recomputed)
[1] = compound: NCC(=O)Nc1ccc(-n2nc(C(F)(F)F)cc2-c2ccc3c(ccc4ccccc43)c2)cc1
Procedure, shortened: (§1)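 To prepare the extract, K562 pellets were dounce-homogenised in PBS pH 7.4 with 1 mM MgCl2, giving crude material at 1 mg/mL protein. This was treated with 10 μM compound for 30 min, then heated in aliquots for 3 min over 48°C-58°C before pooling and addition of NP-40 to 0.5% at 4°C. Centrifugation at 21,000xg for 90 min left soluble protein in the supernatant, which TMTpro 16plex LC-MS/MS quantified with equalised channel sums. Results are log-two fold changes in thermal stability compared with solvent controls, from duplicates.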

vorinostat = compound: O=C(CCCCCCC(=O)Nc1ccccc1)NO [vorinostat]
Procedure, shortened: as §1

silmitasertib = compound: O=C(O)c1ccc2c(c1)nc(Nc1cccc(Cl)c1)c1ccncc12 [silmitasertib]
Procedure, shortened: as §1

[2] = compound: O=C1NC(=O)C(c2cnc3ccccn23)=C1c1cn2c3c(cc(F)cc13)CN(C(=O)N1CCCCC1)CC2
Procedure, shortened: as §1

entospletinib = compound: c1cn2cc(-c3ccc4cn[nH]c4c3)nc(Nc3ccc(N4CCOCC4)cc3)c2n1 [entospletinib]
Procedure, shortened: as §1

Chain of UniProt Q70J99 (Q70J99 whole entry, looked up): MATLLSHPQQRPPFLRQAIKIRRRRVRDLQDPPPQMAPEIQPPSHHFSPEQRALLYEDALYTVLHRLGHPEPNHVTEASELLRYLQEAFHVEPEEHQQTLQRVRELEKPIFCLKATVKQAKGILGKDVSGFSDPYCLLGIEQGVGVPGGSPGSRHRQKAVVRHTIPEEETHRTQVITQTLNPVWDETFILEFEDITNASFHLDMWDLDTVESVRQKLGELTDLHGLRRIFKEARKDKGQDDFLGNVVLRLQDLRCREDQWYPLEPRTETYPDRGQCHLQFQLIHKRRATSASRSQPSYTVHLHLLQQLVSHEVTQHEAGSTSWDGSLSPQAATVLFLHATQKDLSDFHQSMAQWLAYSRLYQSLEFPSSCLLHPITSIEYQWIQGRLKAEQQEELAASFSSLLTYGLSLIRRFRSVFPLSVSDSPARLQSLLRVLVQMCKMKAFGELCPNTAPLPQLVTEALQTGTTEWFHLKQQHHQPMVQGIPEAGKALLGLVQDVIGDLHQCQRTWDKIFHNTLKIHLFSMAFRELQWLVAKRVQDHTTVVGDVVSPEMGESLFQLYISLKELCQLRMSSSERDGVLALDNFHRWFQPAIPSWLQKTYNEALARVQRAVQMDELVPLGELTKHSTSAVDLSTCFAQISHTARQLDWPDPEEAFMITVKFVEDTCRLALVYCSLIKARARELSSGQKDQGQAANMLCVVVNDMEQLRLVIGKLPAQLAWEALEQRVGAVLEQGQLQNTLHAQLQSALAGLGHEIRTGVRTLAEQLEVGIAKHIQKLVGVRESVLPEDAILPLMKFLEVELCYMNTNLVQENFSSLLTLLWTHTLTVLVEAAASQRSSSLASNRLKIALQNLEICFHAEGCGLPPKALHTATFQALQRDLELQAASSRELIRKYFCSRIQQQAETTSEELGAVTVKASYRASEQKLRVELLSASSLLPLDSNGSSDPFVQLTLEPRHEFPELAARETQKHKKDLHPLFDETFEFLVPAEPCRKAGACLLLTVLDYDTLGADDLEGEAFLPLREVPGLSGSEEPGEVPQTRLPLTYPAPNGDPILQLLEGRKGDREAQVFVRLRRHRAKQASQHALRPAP
Chain of UniProt Q9BRT2 (Q9BRT2 whole entry, looked up): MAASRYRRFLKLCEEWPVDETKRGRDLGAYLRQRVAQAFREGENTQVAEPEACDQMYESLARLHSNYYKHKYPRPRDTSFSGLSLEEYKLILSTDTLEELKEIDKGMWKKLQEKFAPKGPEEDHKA
Chain of UniProt Q9UKY1 (Q9UKY1 whole entry, looked up): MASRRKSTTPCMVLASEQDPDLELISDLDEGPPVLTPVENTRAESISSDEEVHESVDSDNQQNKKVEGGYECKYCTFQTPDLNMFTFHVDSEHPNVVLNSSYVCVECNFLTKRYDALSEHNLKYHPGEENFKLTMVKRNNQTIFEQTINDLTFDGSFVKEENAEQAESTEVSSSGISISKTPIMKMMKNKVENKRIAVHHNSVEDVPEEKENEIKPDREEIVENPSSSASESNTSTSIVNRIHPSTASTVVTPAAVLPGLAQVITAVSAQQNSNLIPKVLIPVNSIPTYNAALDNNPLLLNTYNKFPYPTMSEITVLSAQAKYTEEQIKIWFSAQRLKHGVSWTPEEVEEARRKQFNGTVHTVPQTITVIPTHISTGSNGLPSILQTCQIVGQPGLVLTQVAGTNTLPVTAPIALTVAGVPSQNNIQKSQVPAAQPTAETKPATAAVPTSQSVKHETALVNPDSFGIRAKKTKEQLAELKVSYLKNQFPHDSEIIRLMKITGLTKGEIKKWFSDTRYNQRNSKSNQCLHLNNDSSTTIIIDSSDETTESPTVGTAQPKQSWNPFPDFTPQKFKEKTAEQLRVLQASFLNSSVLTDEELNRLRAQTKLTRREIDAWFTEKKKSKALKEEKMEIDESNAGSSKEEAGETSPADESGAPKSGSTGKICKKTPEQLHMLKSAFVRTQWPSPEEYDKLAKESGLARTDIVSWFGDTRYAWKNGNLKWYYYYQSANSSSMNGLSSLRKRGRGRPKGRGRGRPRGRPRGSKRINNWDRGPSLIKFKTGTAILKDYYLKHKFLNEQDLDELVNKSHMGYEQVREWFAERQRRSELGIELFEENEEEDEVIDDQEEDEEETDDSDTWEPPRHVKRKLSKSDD
Chain of UniProt Q9NUE0 (Q9NUE0 whole entry, looked up): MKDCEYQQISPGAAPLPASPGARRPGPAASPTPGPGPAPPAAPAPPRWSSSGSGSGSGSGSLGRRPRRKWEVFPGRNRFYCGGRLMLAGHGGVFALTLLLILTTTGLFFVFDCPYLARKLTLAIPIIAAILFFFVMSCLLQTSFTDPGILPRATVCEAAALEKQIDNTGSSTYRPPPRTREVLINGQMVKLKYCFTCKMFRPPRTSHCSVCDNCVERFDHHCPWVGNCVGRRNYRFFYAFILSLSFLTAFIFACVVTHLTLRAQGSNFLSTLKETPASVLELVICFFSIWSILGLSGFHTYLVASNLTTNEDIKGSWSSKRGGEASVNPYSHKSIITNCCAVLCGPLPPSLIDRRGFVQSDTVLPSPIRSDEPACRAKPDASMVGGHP
Chain of UniProt Q9Y5J1 (Q9Y5J1 whole entry, looked up): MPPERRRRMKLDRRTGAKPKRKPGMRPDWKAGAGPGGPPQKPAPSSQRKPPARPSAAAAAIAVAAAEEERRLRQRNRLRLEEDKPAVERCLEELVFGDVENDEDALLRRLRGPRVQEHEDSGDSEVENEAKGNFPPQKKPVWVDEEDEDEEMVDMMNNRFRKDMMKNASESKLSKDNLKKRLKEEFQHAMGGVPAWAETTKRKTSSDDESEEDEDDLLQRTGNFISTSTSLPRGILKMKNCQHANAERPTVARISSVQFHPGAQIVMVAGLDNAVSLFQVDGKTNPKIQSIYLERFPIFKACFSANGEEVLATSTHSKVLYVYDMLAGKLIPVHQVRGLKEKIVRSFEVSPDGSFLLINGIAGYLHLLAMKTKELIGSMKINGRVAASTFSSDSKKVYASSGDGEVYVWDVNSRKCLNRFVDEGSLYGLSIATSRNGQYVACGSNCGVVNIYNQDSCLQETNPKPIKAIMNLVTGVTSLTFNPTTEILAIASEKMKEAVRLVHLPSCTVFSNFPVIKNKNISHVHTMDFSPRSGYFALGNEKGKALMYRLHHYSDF
Chain of UniProt Q86T24 (Q86T24 whole entry, looked up): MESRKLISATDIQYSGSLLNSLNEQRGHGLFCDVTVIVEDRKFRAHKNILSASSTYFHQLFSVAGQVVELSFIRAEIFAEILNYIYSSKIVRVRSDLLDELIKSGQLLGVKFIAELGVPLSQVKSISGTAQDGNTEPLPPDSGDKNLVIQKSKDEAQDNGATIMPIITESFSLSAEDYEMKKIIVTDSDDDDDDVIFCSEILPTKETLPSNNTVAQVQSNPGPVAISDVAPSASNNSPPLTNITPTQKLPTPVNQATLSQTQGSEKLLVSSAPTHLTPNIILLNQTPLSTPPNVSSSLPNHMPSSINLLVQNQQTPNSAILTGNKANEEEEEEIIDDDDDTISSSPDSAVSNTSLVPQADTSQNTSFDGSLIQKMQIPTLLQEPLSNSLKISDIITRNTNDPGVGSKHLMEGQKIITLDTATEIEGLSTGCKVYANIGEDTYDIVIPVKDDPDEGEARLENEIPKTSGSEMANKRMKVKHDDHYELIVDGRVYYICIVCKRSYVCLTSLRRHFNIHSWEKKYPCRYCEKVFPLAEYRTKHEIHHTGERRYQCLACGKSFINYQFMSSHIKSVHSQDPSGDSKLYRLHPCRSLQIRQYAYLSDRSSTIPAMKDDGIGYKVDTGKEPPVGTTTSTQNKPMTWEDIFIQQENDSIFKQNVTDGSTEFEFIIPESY
Chain of UniProt Q9BTA9 (Q9BTA9 whole entry, looked up): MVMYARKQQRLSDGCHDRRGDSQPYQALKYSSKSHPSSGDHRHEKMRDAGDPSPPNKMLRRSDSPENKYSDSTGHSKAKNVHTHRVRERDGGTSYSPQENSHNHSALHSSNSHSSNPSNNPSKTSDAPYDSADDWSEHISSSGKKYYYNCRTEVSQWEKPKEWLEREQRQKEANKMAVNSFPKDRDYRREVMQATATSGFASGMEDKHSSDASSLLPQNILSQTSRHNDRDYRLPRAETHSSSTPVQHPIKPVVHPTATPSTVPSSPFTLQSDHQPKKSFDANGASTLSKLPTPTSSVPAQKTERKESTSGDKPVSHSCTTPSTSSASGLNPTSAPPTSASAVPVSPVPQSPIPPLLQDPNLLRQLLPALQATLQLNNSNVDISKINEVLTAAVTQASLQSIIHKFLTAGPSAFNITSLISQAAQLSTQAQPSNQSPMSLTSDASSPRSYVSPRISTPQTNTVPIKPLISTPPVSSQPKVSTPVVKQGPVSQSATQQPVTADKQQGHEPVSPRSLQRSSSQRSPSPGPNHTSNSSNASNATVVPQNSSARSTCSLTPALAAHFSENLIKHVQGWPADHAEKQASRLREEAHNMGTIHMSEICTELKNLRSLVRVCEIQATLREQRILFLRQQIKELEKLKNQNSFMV

| Target | log2 fold change [1] | log2 fold change (vorinostat) | log2 fold change (silmitasertib) | log2 fold change [2] | log2 fold change (entospletinib) |
| --- | --- | --- | --- | --- | --- |
| ZDHHC18 (UniProt Q9NUE0) | -0.064 | -0.162 | 0.163 | 0.009 | 0.034 |
| WDCP (UniProt Q9H6R7) | -0.066 | -0.233 (active) | 0.022 | 0.02 | -0.036 |
| UQCC2 (UniProt Q9BRT2) | -0.019 | 0.121 | -0.021 | -0.06 | -0.039 |
| ZHX1 (UniProt Q9UKY1) | 0.043 | -0.249 | -0.094 | -0.018 | -0.082 |
| ZBTB33 (UniProt Q86T24) | 0.061 | 0.103 | -0.082 | 0.009 | -0.033 |
| ZNF609 (UniProt O15014) | 0.184 | -0.309 (active) | 0.041 | -0.013 | -0.026 |
| UTP18 (UniProt Q9Y5J1) | 0.045 | -0.078 | -0.014 | 0.029 | -0.136 |
| UNC13D (UniProt Q70J99) | 0.022 | -0.211 (active) | 0.002 | -0.006 | 0.026 |
| WAC (UniProt Q9BTA9) | 0.011 | -0.309 (active) | -0.031 | -0.014 | -0.046 |

— the supplement of paper PMC10849652
